From PubChem
Hits are enriched below; roughly 14% of the tested compounds scored in any of these assays.
MARV entry inh – blocks Marburg virus binding to or entry into cells; Marburg virus pseudotyped entry inhibition, cell reporter; Potency, µM (doses to about 37.8 µM), inactives show top-dose activity change, negative = inhibition, most hits filed as inhibitors; 300,000 tested, 1.8% active; AID 540276; calls by dose curve; tested in HEK293 cells; also: potency is read from the fitted curve at half-maximal effect
HCV inhibitor – HCV inhibition; Huh7.5.1 HCVcc-Cre infection, luciferase reporter, 44 h; Potency, µM (highest dose often 41.8 µM), for inactives: at the highest dose activity change, negative = inhibition, actives largely listed as inhibitors; 340,000 tested, 3.4% active; AID 651820; also: potency is read from the fitted curve at half-maximal effect
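Cells seeded at 1,000/well and cultured 4 h, then compounds added followed by HCVcc-Cre virus (~0.5 moi). After 44 h further culture, luciferase substrate was added, plates held 15 min at room temperature, and luminescence read for 15 sec.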
Pf growth 96h – P. falciparum growth inhibition at 96 hours; P. falciparum luciferase reporter growth, 96 h; Potency, µM (series often up to 28.7 µM), for the others: at the top dose activity change, negative = inhibition, most hits filed as inhibitors; 320,000 tested, 6.9% active; also: potency is read from the fitted curve at half-maximal effect
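Cell-based qHTS: luciferase-tagged P. falciparum in erythrocytes (2% hematocrit, 0.05% parasitemia final) incubated with compounds for 96 hours, 37 C, 5% CO2; luciferase detection reagent then added and luminescence measured.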
Pf growth 48h – P. falciparum growth inhibition at 48 hours (one generation); Potency, µM (titrated, usually from 28.7 µM), inactives show at the highest dose activity change, negative = inhibition, hits mostly inhibitors; 310,000 tested, 5.9% active; P. falciparum luciferase growth in erythrocytes, 48 h; also: potency is read from the fitted curve at half-maximal effect
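A one-generation exposure of luciferase-tagged malaria parasites in RPMI 1640/Albumax erythrocyte culture, 37 C and 5% CO2. Inhibition is inferred from decreased luminescence after adding detection reagent.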
HCMV antiviral – human cytomegalovirus inhibition; HFF cells, HCMV-luciferase reporter, 72 h; active compounds read low; activity change, negative = inhibition, % at 57.5 µM; 410,000 tested, 4.5% active; in the data active = activity change below about -60%; inconclusive = no clear call, values can overlap the other calls; inactive = above about -39%
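Two compound doses tested in HFFs infected with HCMV-luciferase, MOI 1 PFU/cell, 72 h at 37C. Lysate luminescence read with OneGlo; data normalized against buffer-only and 10uM Salinomycin inhibitor controls.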
LASV entry inh – Lassa virus entry inhibition. Potency, µM (doses to about 37.9 µM), without a hit: at the top dose activity change, negative = inhibition, usual class: inhibitors. 300,000 tested, 1.2% active. Lassa virus pseudotype entry inhibition, cell reporter; calls by dose curve; tested in HEK293 cells; also: potency is read from the fitted curve at half-maximal effect; nearly all actives have a fitted effect of over 50% in size
* marks the source's active call; other numbers are inactive results; ? = inconclusive; · = not tested or not shown; [ ] = another dose, or the depositor's remark. Unless noted, calls follow the shape of the dose curve; as a rule, active = well fitted inhibition curve with a large enough effect; inconclusive = small, poorly fitted or top-dose-only effect, or another doubt; inactive = no such curve, though single readings can be large or run the other way. % is scaled to controls: 0 for no effect and ±100 for the full control effect.

SMILES	MARV entry inh	HCV inhibitor	Pf growth 96h	Pf growth 48h	HCMV antiviral	LASV entry inh
CCOc1ccc(NC(=O)C2CCN(S(=O)(=O)c3ccc4c(c3)oc(=O)n4C)CC2)cc1	10%[46.1 µM]	·	·	·	7	22%[46.1 µM]
CCc1ccccc1NC(=S)N(CCCN(C)C)Cc1cc2cc3c(cc2[nH]c1=O)OCO3	?	0%	?	?	-75*	12%
CCC(C)S(=O)(=O)c1oc(-c2ccc(F)cc2)nc1S(=O)(=O)c1ccc(F)cc1 (stereo not drawn)	?	·	·	·	-100*	?
COc1ccc(-c2[nH]c(-c3cccc(OC)c3)nc2SCC(=O)NC2CCCC2)cc1	?	?	3.3µM*	-20%	-26	?
COc1ccc2nc(NC(=O)CSc3cn[nH]n3)sc2c1	?	13µM*	43%	99%	66	·
c1ccc(Nc2ccccn2)cc1	1%	-12%	·	23%	-16	5%
Cc1nc(N)sc1-c1csc(NCc2ccccc2)n1	14%	-26%	?	?	?	2%
O=C(Cc1ccc(Cl)cc1)N/N=C/c1ccccc1	·	5%	?	5%	-68*	·
CCCc1nc2c(=O)n(C)c(=O)[nH]c2n1CCC	?	20%	10µM*	·	4	6%
O=C(NC1CCS(=O)(=O)C1)c1ccc(-c2ccc(Br)cc2)o1 (stereo not drawn)	7%	11µM*	?	·	-13	-11%
CCN(c1ccccc1)S(=O)(=O)c1ccc(NC(=O)c2cc(=O)c3cc(C)c(C)cc3o2)cc1	-18%[46.1 µM]	·	·	·	1	1%[46.1 µM]
Cc1cc(C)cc(N(C(C)C(=O)N2CCCC2)S(C)(=O)=O)c1 (stereo not drawn)	?	25%	72%	-1%	56	17%
Cc1cccc(NC(=S)NCCc2ccccc2)c1C	?	?	?	?	-18	-2%
O=C1C=C(OCCCl)CC(c2cccc(Cl)c2)O1 (stereo not drawn)	·	·	·	·	-13	·
O=[N+]([O-])c1ccc(O)c(/C=N/Nc2nn[nH]n2)c1	14%[46.1 µM]	3%	102%	?	29	-26%[46.1 µM]
COc1ccc(C(O)c2nc(-c3cccc(NC(C)=O)c3)cs2)cc1 (stereo not drawn)	·	·	·	·	37	·
CCOc1ccc(CCN2C(=S)N([C@@H](Cc3ccccc3)CN3CCC[C@@H]3CN3C(=S)NC[C@@H]3CC(C)C)C[C@@H]2Cc2ccccc2)cc1	·	·	·	·	-11	·
Clc1ccccc1C1=Nn2c(nnc2-c2ccncc2)SC1	-20%	-1%	?	?	-76*	8%
CCCCCCCc1cc2ccccc2c2c(C(=O)OC)c(C(=O)OC)c(C(=O)OC)n12	18%[14.2 µM]	·	·	·	·	?
O=C(C[n+]1ccc2ccccc2c1)c1ccc(NC(=O)c2ccccc2)cc1	-6%[46.1 µM]	-13%	51%	13µM*	-6	-27%
CCCCC[C@H](C)N1C[C@@H](COCc2ccccc2)Oc2cc(N3CCC[C@H]3C(N)=O)ccc2S1(=O)=O	·	·	·	·	-12	·
O=C(Cc1csc(Nc2nc(=S)[nH]c3ccccc23)n1)NCc1cccc(Cl)c1	?	?	?	4%	9	-29%
COc1ccc(-n2cc(CNCC3CCOCC3)c(-c3cccc(F)c3)n2)cc1	·	4%	18%	?	-89*	·
O=[N+]([O-])c1ccc(/C=N/NC2=NS(=O)(=O)c3ccccc32)cc1	·	3%	-7%	32%	-18	·
O=C(N/N=C(\c1ccccc1)c1cccnc1)c1cccc(F)c1	?	?	?	1.9µM*	-112*	?
SMILES	MARV entry inh	HCV inhibitor	Pf growth 96h	Pf growth 48h	HCMV antiviral	LASV entry inh
COc1ccccc1N1CCN(CC(O)COc2ccc(C)cc2C(C)(C)C)CC1 (stereo not drawn)	?	·	·	·	-67*	1%[46.1 µM]
C/C(=N\NC(=O)c1c[nH]c2ccccc12)c1ccccn1	?	?	?	?	-82*	2µM*
CC1CCCCC12NC(=O)N(CC(=O)Nc1sc3c(c1C(N)=O)CCC3)C2=O (stereo not drawn)	12%[46.1 µM]	14%	10µM*	·	6	8%
CCCCOc1ccc(-c2cc(C(=O)NNC(=S)NCC)c3ccccc3n2)cc1	1.5µM*	11µM*	·	?	-93*	?
Cc1ccc(C)c(Cn2c(=O)n(-c3ccc(Cl)cc3)c(=O)c3c(C)c(C)sc32)c1	6%[46.1 µM]	·	·	·	19	?
CCOC(=O)C1=C(c2ccccc2)OC(N)=C(C#N)C1c1cccs1 (stereo not drawn)	6%	5%	-8%	5%	14	8%
O=C(Nc1ccc(Cl)c(-c2nc3ccccc3o2)c1)c1ccc(-c2cccc([N+](=O)[O-])c2)o1	19%[46.1 µM]	·	·	·	-103*	0%[46.1 µM]
Cc1ccc(/C=C/c2ccc(N(C)C)cc2)[n+](C)c1	·	3.2µM*	219%	1.2µM*	-98*	·
Cc1cc(C)nc(SCc2ccc(C(=O)N/N=C/c3cccc(O)c3O)cc2)n1	7.3µM*	13µM*	4.7µM*	10µM*	-99*	?
C[C@@H]1CN([C@@H](C)CO)C(=O)CCCn2nncc2CO[C@H]1CN(C)Cc1cccc(C(F)(F)F)c1	·	·	·	·	20	·
Cc1nc(SC2CC(=O)N(c3ccccc3)C2=O)n[nH]1 (stereo not drawn)	0%[46.1 µM]	11%	?	16%	-60*	1%
COc1ccccc1CNS(=O)(=O)c1cccc(S(=O)(=O)N2CCOCC2)c1	?	-12%	·	-18%	47	0%
Cc1ccc(-n2c(=O)c3cccnc3n2CC(=O)NCc2ccc(Cl)cc2)cc1	3%[46.1 µM]	·	·	·	22	7%[46.1 µM]
O=C(COc1ccc(Cl)cc1Br)NCC(c1ccco1)N1CCCC1 (stereo not drawn)	?	?	?	?	-38	0%
C/C(=N\NC(=O)c1ccccc1-n1cccc1)c1ccccn1	·	·	·	·	-99*	·
COC(=O)c1ccc(NC(=O)C2C3C=CC(C3)C2C(=O)O)cc1 (stereo not drawn)	·	10%	23%	12%	-98*	·
Nc1nc(SCc2ccccc2)c2[nH]cnc2n1	·	9%	24%	18%	52	·
CC1CCC(Nc2nc3c(-c4cccc(C(F)(F)F)c4)nnn3c3ccccc23)CC1 (stereo not drawn)	3%[46.1 µM]	·	·	·	36	26%[46.1 µM]
Cc1nc(NC2=NCN(C3CCCCC3C)CN2)nc2ccccc12 (stereo not drawn)	2%	-24%	?	13µM*	·	·
CCc1ccc(-c2cc(C)no2)cc1S(=O)(=O)NCCN1CCC(C)CC1	?	?	8%	?	0	-30%[46.1 µM]
CN(CCN1CCc2ccccc2C1)Cc1nc(Cc2ccccc2F)no1	28%[46.1 µM]	-8%	10µM*	?	17	-27%
CCCn1nc(NC(=O)c2cccs2)c2cc3cc(C)ccc3nc21	1%[46.1 µM]	22µM*	-6%	?	25	?
COc1ccc(C2=NNC(c3cccnc3)=Nc3ccccc32)cc1	4%[46.1 µM]	-1%	6.6µM*	-15%	-33	?
